Source: PubChem (National Center for Advancing Translational Sciences (NCATS))
An excerpt weighted towards active compounds, which were near 12% of everything screened.
SARS PLpro yeast – qHTS of Yeast-based Assay for SARS-CoV PLP | S. cerevisiae expressing SARS-CoV PLpro, growth rescue | Potency, µM (top dose mostly 32.9 µM), actives largely listed as activators | 0.19% of 330,000 active | AID 485353, 2010; also: nearly all actives have a fitted effect of over 55% in size
NS1 function inh – qHTS Assay for Inhibitors of Influenza NS1 Protein Function; Potency, µM (top dose mostly 46.1 µM); 0.4% of 270,000 active; AID 2326, 2010; also: actives are rising curves; nearly all actives have a fitted effect of over 50% in size
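In this qHTS, NS1 from influenza A is expressed in budding yeast, where it slows growth. Cells are switched from glucose to 2% galactose medium (pH 6.0, -URA), treated with compound, and growth recovery is read at OD600.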
Shiga toxin inh – A qHTS for Small Molecule Inhibitors of Shiga Toxin | 9.2% of 290,000 active | inhibition, % at 38.7 µM | AID 2315, 2010 | Vero cells, Shiga toxin protein synthesis inhibition reporter; in the data active = inhibition mostly above about 28%, no sharp cut-off; inactive = mostly below about 43%
CHX counter – Cycloheximide Counterscreen for Small Molecule Inhibitors of Shiga Toxin. cell reporter, cycloheximide protein synthesis inhibition counterscreen. max response, %. 12% of 300,000 active. AID 2314, 2010; in the data active = max response mostly above about 13%, no sharp cut-off; inactive = mostly below about 14%; also: read at 38.3 µM for the half of the compounds with a filed dose
Large screens that a line does not name were inactive; ! = a repeat was not active. Unless noted, calls follow the shape of the full dose curve.

Cc1cc(Cl)ccc1OCC(=O)Nc1ccccc1C(=O)N1CCOCC1	none
Cc1ccc2nc(-c3ccc(NC(=O)COCC(=O)O)cc3)sc2c1	Shiga toxin inh 50, CHX counter 56
Cc1cc(C)cc(C(=O)NC(CC(N)=O)c2ccc(NC3CCCCC3)c([N+](=O)[O-])c2)c1 (stereo not given)	none
O=S(=O)(NCc1cc(-c2ccccc2)no1)c1ccccc1Cl	none (no result: NS1 function inh)
C=CCn1c(SC(C)C(=O)NCC2CCCO2)nnc1-c1ccc(OC)cc1 (stereo not given)	none (no result: NS1 function inh, Shiga toxin inh, CHX counter)
Cc1nn(CC(=O)Nc2ccc(Cl)cc2Cl)c(=O)c2ccccc12	none (no result: Shiga toxin inh)
CCCCC(=O)N1CCCC(c2nc(-c3cccc(OC)c3)no2)C1 (stereo not given)	Shiga toxin inh 82.5, CHX counter 41.2
CC(O)COc1ccc(/C(=N/O)c2ccccc2)cc1 (stereo not given)	none
Cc1ccc2cc(CCNC(=O)c3ccco3)c(=O)[nH]c2c1	Shiga toxin inh 63.1, CHX counter 31.1
CC/C(=N\NC(=O)c1ccc(Br)cc1)c1ccccc1	none
CCCC(=O)Nc1ccc(Oc2ccc(NC(=O)CCC)cc2)cc1	none
COc1cccc(-c2nn(Cc3ccccc3)cc2CO)c1	Shiga toxin inh 90, CHX counter 45
CCn1c(-c2cc(-c3ccc(OC(C)C)cc3)nc3ccccc23)n[nH]c1=S	CHX counter 31
COc1ccc(NC(=O)CCC(=O)c2cccs2)cc1Cl	CHX counter 9.5
Fc1ccc(-c2cnn3c(-c4ccncc4)ccnc23)cc1	Shiga toxin inh 73, CHX counter 22 (no result: NS1 function inh)
COc1ccc(CNC(=O)CNC(=O)c2c(C)nn(C)c2Cl)cc1	none
COc1ccccc1N=Cc1nc(-c2ccccc2)oc1OC(C)=O	none
O=C(c1cccc(F)c1)N1CCc2ccccc21	none
CCOC(=O)c1cnc2ccc(Cl)cc2c1NCCN(C)C	CHX counter 25.7
CN(N)c1nc(-c2ccccc2)cc(-c2ccccc2)n1	none
COc1ccc(C(=O)Nc2ccccc2C(=O)N/N=C/c2ccco2)cc1	Shiga toxin inh 55, CHX counter 41
O=C(NC1CCSc2ccccc21)c1ccccc1Cl (stereo not given)	Shiga toxin inh 37, CHX counter 39
Cc1ccc2c(c1)c1nnc(SCC(=O)N3CCCc4ccccc43)nc1n2CC(=O)O	Shiga toxin inh 76.2, CHX counter 32.1
O=c1cc(-c2ccc(Cl)cc2)[nH]c2ccccc12	none
O=C(c1ccc(CSCc2ccccc2F)o1)N1CCN(c2ccc(N3CCOCC3)nn2)CC1	none
CCOC(=O)Cn1cnc2c(sc3nc(C)cc(C)c32)c1=O	CHX counter 20.4
CC(=O)Oc1oc(-c2ccccc2)nc1C=Nc1ccc(N(C)C)cc1	none
O=C(O)CCc1nc2cc(C(F)(F)F)ccc2n(Cc2ccccc2)c1=O	none
O=C(COC(=O)c1ccc2ccccc2n1)NC1CCCCC1	none (no result: NS1 function inh, Shiga toxin inh, CHX counter)
Cc1ccc(OCC(=O)Nc2ccccc2[N+](=O)[O-])c(Br)c1	Shiga toxin inh 122, CHX counter 42 (no result: NS1 function inh)
Cc1ccc(C)c(NC(=O)Nc2ccc3c(c2)OCO3)c1	Shiga toxin inh 55, CHX counter 47
COc1ccc(N=Nc2nc3cc(Br)c(Br)cc3n2C)c(OC)c1	NS1 function inh inconclusive, Shiga toxin inh 34.7, CHX counter 33.7 (no result: SARS PLpro yeast)
S=C(NCCc1ccccc1)Nc1ccc(Br)cc1	CHX counter 52.8
O=C(Nc1ccc2c(c1)OCO2)[C@@H]1[C@@H]2C(=O)N(C3CCCCC3)C(=O)[C@@H]2C2c3ccccc3C=CN21 (stereo not given in full)	none
COc1ccc(NC(=O)c2sccc2-n2cccc2)cc1	none (no result: NS1 function inh)
O=[N+]([O-])c1ccccc1NCCOc1ccccc1	Shiga toxin inh 72, CHX counter 73
COc1ccccc1C(=O)Nc1ccc(C(=O)/C=C/c2cccs2)cc1	CHX counter 18.0
Cc1ccc(NC(=O)c2ccc(CSc3nnnn3C)cc2)cc1	Shiga toxin inh 141, CHX counter 37
CCOc1ccc(Nc2oc(-c3ccccc3Cl)nc2C#N)cc1	none
COc1cccc(C(Nc2ccccn2)c2c(NC(=O)c3ccco3)sc(C)c2C)c1 (stereo not given)	none
CC1(C)Cc2c(sc3nc(-c4cccs4)n(N)c(=O)c23)CO1	CHX counter 35.6
O=c1cc(CSc2nnc(Nc3ccccc3)s2)nc2sccn12	none
Oc1ccc2c(c1)oc1cc(O)ccc12	Shiga toxin inh 63, CHX counter 45
O=[N+]([O-])c1ccccc1S(=O)(=O)Nc1cccnc1	none
Cc1cc(C(=O)NCCc2ccccc2)ccc1[N+](=O)[O-]	Shiga toxin inh 54.0, CHX counter 54.7
CC(C)C[C@H](NC(=O)[C@@H](Cc1c[nH]c2ccccc12)NC(=O)[C@H](Cc1ccc(O)cc1)NC(=O)[C@H](CO)NC(=O)[C@H](Cc1c[nH]c2ccccc12)NC(=O)[C@H](Cc1cnc[nH]1)NC(=O)[C@@H]1CCC(=O)N1)C(=O)N[C@@H](CCCN=C(N)N)C(=O)N1CCC[C@H]1C(=O)NCC(N)=O	none (no result: SARS PLpro yeast, NS1 function inh)
COc1cc(CNc2ccc(N3CCCC3)cc2)ccc1OCc1ccccc1F	Shiga toxin inh 173, CHX counter 64
CCOC(=O)CCCC(=O)N1CCOCCOCCOCC1	none
CC1CN(C(=O)/C=C/c2ccccc2[N+](=O)[O-])CC(C)O1 (stereo not given)	none
Cc1ccc(-c2cc(C(=O)Nc3cc(C)on3)c3ccccc3n2)cc1	none
Cc1ccc2cc(C3CC(c4ccco4)=NN3S(=O)(=O)c3ccccc3)c(Cl)nc2c1 (stereo not given)	NS1 function inh inconclusive
c1cncc(-c2nc3ccccc3[nH]2)c1	Shiga toxin inh 71!, CHX counter 37!
O=c1cc(CO)[nH]cc1OCc1ccccc1	none
CCc1ccc(CSc2nccn2-c2ccccc2)cc1	SARS PLpro yeast inconclusive
COc1nc2ccccc2nc1OC	none
COCc1cc(=O)[nH]c2cc(NC(=O)C3CC3)c(C)cc12	none
Cc1ccc(CNc2ncc(-c3ccccc3)n2C)o1	CHX counter 25
C/C(=N\NC(=O)c1ccco1)c1ccc(-c2ccccc2)cc1	Shiga toxin inh 108, CHX counter 23
CSCc1ccc(C(=O)NC2CC(C)(C)Cc3c2cnn3-c2ccc(F)cc2)o1 (stereo not given)	CHX counter 28
CCC1(c2ccc(F)cc2)NC(=O)N(CC(=O)Nc2ccc(S(N)(=O)=O)cc2)C1=O (stereo not given)	none
COc1ccc(/C=C/C(=O)Nc2ccccc2Cl)cc1S(=O)(=O)N1CCOCC1	none
CCOC(=O)N1CCN(Cc2nc(N)nc(Nc3ccc(Oc4ccccc4)cc3)n2)CC1	CHX counter 14.6
CC(C)CC(=O)Nc1ccc(Nc2ccccc2)cc1	Shiga toxin inh 36.3
Cc1ccc(CNC(=O)C(N=C2NS(=O)(=O)c3ccccc32)C(C)C)cc1 (stereo not given)	none (no result: NS1 function inh, Shiga toxin inh, CHX counter)
CCOC(=O)N1CCC(N2CCCC(CO)(Cc3cccc(OC)c3)C2)CC1 (stereo not given)	none
O=C(CSc1nnc2ccccn12)Nc1ccc2c(c1)OCCO2	Shiga toxin inh 130.4, CHX counter 26.0 (no result: NS1 function inh)
O=C1c2ccc([N+](=O)[O-])cc2NC(c2ccco2)N1/N=C/c1ccco1 (stereo not given)	Shiga toxin inh 31.1, CHX counter 14.7
Cc1cc(N)n(-c2ccc(C)c(C)c2)n1	Shiga toxin inh 62, CHX counter 27 (no result: NS1 function inh)
